Measured values taken from PubChem BioAssay (NCI).
The panel holds about 83,000 compounds, 20% with a hit somewhere; the sample as a whole holds those more often.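 96-well plates, one dose, 48 hours. Percent growth reported; active if below 10.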 Values without a mark were called inactive. The source made the active and inactive calls.

Experiments:
Assay in all cases: NCI-60 one-dose screen, 48 h (100 = growth as untreated, 0 = no growth, -100 = all killed)
Settings in all cases: 10 µM unless noted
[1] = test system: NCI-H23 lung
[2] = test system: NCI-H226 lung
[3] = test system: NCI-H322M lung
[4] = test system: HOP-62 NSCLC
[5] = test system: NCI-H460 lung
[6] = test system: HOP-92 NSCLC
[7] = test system: NCI-H522 lung
[8] = test system: A549/ATCC NSCLC
[9] = test system: 786-0 renal
[10] = test system: COLO 205 colon
[11] = test system: DU-145 prostate
[12] = test system: K-562 leukemia
[13] = test system: MALME-3M melanoma
[14] = test system: MDA-MB-231 breast
[15] = test system: RXF 393 renal
[16] = test system: SF-268 CNS
[17] = test system: SF-295 CNS
[18] = test system: SF-539 CNS
[19] = test system: UACC-257 melanoma
[20] = test system: M14 melanoma

SMILES	growth [1]	growth [2]	growth [3]	growth [4]	growth [5]	growth [6]	growth [7]	growth [8]	growth [9]	growth [10]	growth [11]	growth [12]	growth [13]	growth [14]	growth [15]	growth [16]	growth [17]	growth [18]	growth [19]	growth [20]
CC(C)[C@H]1COC(=O)N1[C@@H]1C(=O)N([C@@H](CCC(=O)N2CCN(C3CCCC3)CC2)C(=O)N[C@@H]2CCCc3ccccc32)[C@@H]1/C=C/c1cccc(Cl)c1	72.1%	88.9%	57.9%	79%	46.2%	31.4%	75.5%	35.9%	54.9%	57.7%	65.3%	45.5%	82.3%	44.7%	50%	28.5%	54%	68.9%	20.5%	36.6%
CC1=C/C(=C(\c2cc(C)c(O)c(C(=O)O)c2)c2c(Cl)cccc2Cl)C=C(C(=O)O)C1=O	98.8%	96.7%	97.7%	97%	104%	92.9%	97.8%	100%	102%	110%	118%	114%	88.3%	99.9%	120%	104%	100%	100%	106%	97.4%
CCc1ccc(NC(=O)N[C@@H](Cc2cc(F)cc(F)c2)C(=O)N[C@@H]2C(=O)N3C[C@H](O)C[C@H]3C(=O)N3CCOC[C@H]3C(=O)N[C@@H](C)C(=O)N3C[C@H](C)C[C@H]3C(=O)O[C@H]2C)cc1	34.5%	63.2%	84.3%	72.9%	46.5%	10.3%	27%	79.3%	89.1%	11.1%	42.6%	24.7%	39.4%	16.1%	88.1%	29.1%	81.9%	55.8%	21.5%	84.8%
O=C(Nc1cccc(C2=NCCN2)c1)c1cccc(C(=O)Nc2cccc(C3=NCCN3)c2)c1	95.4%	90.5%	92.4%	97.1%	102%	101%	94.1%	102%	103%	99.8%	107%	96.6%	97.1%	101%	102%	96.4%	99%	95.7%	95.8%	99%
CC(=O)OC[C@]12CC[C@@H](C(=O)CBr)[C@@H]1[C@H]1CC[C@@H]3[C@@]4(C)CCCNC(C)(C)[C@@H]4CC[C@@]3(C)[C@]1(C)CC2	-64.3% [100 µM] (active)	-20.3% [100 µM] (active)	-100% [100 µM] (active)	-86.8% [100 µM] (active)	-66.7% [100 µM] (active)	-76.7% [100 µM] (active)	-81.4% [100 µM] (active)	-69.7% [100 µM] (active)	-74.3% [100 µM] (active)	-59.3% [100 µM] (active)	-94.7% [100 µM] (active)	5.86% [100 µM] (active)	-75.7% [100 µM] (active)	-71.8% [100 µM] (active)	-81.9% [100 µM] (active)	-65.5% [100 µM] (active)	-85.4% [100 µM] (active)	-81.4% [100 µM] (active)	-76.6% [100 µM] (active)	-48.5% [100 µM] (active)
CSc1nc2c(c(=O)n1C)C1(C(=O)N(Cc3ccccc3)c3ccccc31)c1c(nc(SC)n(C)c1=O)N2	92.9%	74.3%	95.5%	84%	87.2%	93.2%	73.9%	68.5%	113%	105%	92.7%	89.8%	94%	77.6%	88.3%	97.2%	85.3%	106%	75.1%	99.7%
Oc1cc(Nc2ccnc3cc(Cl)ccc23)c2ncccc2c1	73.8%	91%	99.7%	74.4%	75.5%	39.3%	76.7%	84.2%	106%	96.4%	58.4%	76.6%	52%	14.8%	68.6%	73.8%	108%	93.9%	82.2%	75.8%
O=C1Nc2ccccc2/C1=C/C(=O)c1ccc(N2CCCCC2)cc1	75.7%	86.7%	96.6%	102%	77.9%	56.7%	61.7%	95.1%	98.7%	74.6%	66.8%	68.2%	69.8%	82.1%	77%	71.7%	103%	79.3%	97.7%	107%
CCC(Br)(CC)C(=O)c1ccc(OCC(=O)O)c(Cl)c1Cl	103%	87.4%	112%	119%	96%	102%	82.1%	91.5%	117%	108%	114%	114%	107%	107%	88.8%	100%	81.6%	96.9%	124%	116%
Cc1ccc(-c2cn(C/C=C3\C=CN(S(=O)(=O)c4ccccc4)CC3)nn2)cc1	96.1%	99.5%	95.8%	97.6%	99.1%	92.7%	93.3%	104%	101%	129%	118%	89.5%	104%	97.5%	123%	99.3%	99.3%	100%	106%	92.5%
COc1ccc(/C=C(/C(=O)c2ccc(Cl)cc2)C(=O)C(F)(F)F)cc1	91.4%	99.9%	77.7%	91.9%	109%	101%	74.8%	92%	99.1%	110%	99.2%	92.1%	107%	110%	104%	96.8%	96.2%	108%	99.3%	120%
CC1Cc2c(Cl)ncnc2N(C)c2ccc(O)cc21 (stereo not given)	45.7%	82.2%	44.2%	53.8%	84.3%	85.1%	92.5%	28.4%	-3.93% (active)	91.7%	108%	89.6%	53.4%	21.1%	32.1%	29.1%	49.7%	34.6%	33.9%	21.9%
CC(C)C1=NOC(=O)C1=Cc1cn(-c2ccccc2)nc1-c1ccccc1	98%	95.2%	91%	99.8%	85.2%	85.2%	68.7%	88.8%	72.9%	110%	80.8%	42.2%	90.5%	97.4%	70.3%	93.9%	98.1%	91.3%	94.1%	76.2%
CCOC(=O)c1nn(C2CCCCO2)c2ccc(NC(=O)CN3CCCC3)cc12 (stereo not given)	110%	110%	89.7%	92.7%	100%	106%	97.9%	100%	93.3%	126%	104%	100%	102%	104%	133%	93%	98.5%	95.7%	91.3%	98.2%
